Holding throughout (assay): DAPPL (digital affinity profiling via proximity ligation, sequencing); 10 mM Tris-HCl pH 7.5, 50 mM NaCl, 1 mM DTT, 4% glycerol, room temperature, 30 min; GST-TFs on glutathione beads, 16-mer random dsDNA library, 0.1% formaldehyde crosslink after washing; high values mean tight binding
One assay concerns the target T1, FLI1 (Homo sapiens, UniProt Q01543 1-452).
T1 sequence: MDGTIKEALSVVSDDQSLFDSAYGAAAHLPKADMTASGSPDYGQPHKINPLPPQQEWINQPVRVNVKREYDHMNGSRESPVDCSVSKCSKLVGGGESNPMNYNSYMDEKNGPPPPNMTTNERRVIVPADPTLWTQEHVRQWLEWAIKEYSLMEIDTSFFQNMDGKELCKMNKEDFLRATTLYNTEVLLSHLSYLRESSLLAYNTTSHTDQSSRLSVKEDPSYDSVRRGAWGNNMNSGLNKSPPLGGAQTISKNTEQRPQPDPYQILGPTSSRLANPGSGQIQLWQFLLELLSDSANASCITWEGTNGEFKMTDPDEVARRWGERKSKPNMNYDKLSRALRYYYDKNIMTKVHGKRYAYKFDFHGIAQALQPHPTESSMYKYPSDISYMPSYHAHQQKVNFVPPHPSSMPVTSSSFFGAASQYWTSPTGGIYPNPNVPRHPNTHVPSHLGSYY
To be noted: protein: recombinant; tags: N-terminal GST; dsDNA, one strand shown. The procedure, abridged:
(§1)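 In yeast, human transcription factors were expressed with a GST fusion, then pulled down on glutathione beads and given DNA barcodes. Pooled with a tag-only sample, they were exposed to 200 nmole of a 16-mer random double-stranded DNA library (Tris/NaCl/DTT/glycerol buffer, room temperature, 30 min), washed, crosslinked with 0.1% formaldehyde, proximity-ligated using BsaI/T4 ligase for 1 h at 37 °C, PCR-amplified and read on an Illumina NextSeq500. Each hexamer's frequency of reads for a factor, divided by the matching frequency for the tag-only sample, gives the binding signal.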

A further assay concerns the target T2, ELK1 (Homo sapiens, UniProt P19419 1-428).
T2 sequence: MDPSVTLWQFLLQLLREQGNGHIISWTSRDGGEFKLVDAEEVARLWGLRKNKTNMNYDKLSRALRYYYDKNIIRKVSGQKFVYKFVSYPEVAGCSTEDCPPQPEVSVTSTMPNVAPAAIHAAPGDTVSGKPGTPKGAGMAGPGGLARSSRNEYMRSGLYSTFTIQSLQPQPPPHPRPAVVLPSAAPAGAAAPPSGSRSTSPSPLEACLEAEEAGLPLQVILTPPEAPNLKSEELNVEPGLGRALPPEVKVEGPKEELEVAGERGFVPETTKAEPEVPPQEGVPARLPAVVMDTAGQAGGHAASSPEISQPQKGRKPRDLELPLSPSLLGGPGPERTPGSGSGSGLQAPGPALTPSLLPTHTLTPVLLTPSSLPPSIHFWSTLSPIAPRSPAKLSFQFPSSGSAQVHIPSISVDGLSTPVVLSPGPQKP
The settings on record: protein: recombinant; tags: N-terminal GST; dsDNA, one strand shown. An outline of the steps:
as §1

The target in another assay is T3, GABPA (Homo sapiens, UniProt Q06546 1-454).
T3 sequence: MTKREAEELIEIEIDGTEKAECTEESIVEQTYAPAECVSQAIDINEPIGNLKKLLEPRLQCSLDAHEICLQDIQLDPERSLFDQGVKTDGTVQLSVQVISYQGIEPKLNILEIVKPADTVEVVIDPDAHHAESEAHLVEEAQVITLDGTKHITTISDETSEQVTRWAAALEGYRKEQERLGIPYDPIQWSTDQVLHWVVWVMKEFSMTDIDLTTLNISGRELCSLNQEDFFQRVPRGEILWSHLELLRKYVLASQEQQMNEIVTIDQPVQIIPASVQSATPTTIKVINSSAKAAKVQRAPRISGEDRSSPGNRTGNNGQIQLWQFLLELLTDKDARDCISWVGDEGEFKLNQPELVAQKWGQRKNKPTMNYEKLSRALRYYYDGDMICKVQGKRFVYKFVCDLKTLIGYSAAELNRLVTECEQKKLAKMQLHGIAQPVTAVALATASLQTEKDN
To be noted: protein: recombinant; tags: N-terminal GST; dsDNA, one strand shown. An outline of the steps:
as §1

For another assay, the target named is T4, ERG (Homo sapiens, UniProt P11308 1-479).
T4 sequence: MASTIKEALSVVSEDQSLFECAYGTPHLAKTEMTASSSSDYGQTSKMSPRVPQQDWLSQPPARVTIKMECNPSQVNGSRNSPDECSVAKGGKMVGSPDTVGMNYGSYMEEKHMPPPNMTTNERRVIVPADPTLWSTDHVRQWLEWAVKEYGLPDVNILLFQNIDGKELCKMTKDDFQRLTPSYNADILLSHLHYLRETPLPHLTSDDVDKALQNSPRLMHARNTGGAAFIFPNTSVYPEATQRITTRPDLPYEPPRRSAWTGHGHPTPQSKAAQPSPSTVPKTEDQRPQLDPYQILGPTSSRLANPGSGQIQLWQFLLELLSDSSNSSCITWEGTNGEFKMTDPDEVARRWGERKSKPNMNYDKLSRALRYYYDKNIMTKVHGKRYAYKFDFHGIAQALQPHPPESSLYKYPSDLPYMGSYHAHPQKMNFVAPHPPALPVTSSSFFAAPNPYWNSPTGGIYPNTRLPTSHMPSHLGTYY
To be noted: protein: recombinant; tags: N-terminal GST; dsDNA, one strand shown. An outline of the steps:
as §1

Another assay deals with ELF1 (Homo sapiens, UniProt P32519 1-619). To be noted: protein: recombinant; tags: N-terminal GST; dsDNA, one strand shown. An outline of the steps:
as §1

A further assay addresses T5, EHF (Homo sapiens, UniProt Q9NZC4 1-300).
T5 sequence: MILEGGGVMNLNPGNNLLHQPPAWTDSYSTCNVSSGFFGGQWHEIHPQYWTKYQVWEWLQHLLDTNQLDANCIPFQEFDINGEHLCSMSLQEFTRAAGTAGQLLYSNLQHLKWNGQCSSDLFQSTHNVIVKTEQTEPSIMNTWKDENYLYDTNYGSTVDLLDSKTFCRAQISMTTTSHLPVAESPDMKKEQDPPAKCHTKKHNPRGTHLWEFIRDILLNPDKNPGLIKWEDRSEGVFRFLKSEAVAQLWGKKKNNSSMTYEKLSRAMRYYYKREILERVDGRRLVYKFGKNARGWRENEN
The settings on record: protein: recombinant; tags: N-terminal GST; dsDNA, one strand shown. The procedure, abridged: as §1

The target in another assay is SPI1 (Homo sapiens, UniProt P17947 1-270). The settings on record: protein: recombinant; tags: N-terminal GST; dsDNA, one strand shown. An outline of the steps:
as §1

For a further assay, the target named is SPIB (Homo sapiens, UniProt Q01892 1-262). To be noted: protein: recombinant; tags: N-terminal GST; dsDNA, one strand shown. The procedure, abridged:
as §1

The target of a further assay is T6, ELK3 (Homo sapiens, UniProt P41970 1-407).
T6 sequence: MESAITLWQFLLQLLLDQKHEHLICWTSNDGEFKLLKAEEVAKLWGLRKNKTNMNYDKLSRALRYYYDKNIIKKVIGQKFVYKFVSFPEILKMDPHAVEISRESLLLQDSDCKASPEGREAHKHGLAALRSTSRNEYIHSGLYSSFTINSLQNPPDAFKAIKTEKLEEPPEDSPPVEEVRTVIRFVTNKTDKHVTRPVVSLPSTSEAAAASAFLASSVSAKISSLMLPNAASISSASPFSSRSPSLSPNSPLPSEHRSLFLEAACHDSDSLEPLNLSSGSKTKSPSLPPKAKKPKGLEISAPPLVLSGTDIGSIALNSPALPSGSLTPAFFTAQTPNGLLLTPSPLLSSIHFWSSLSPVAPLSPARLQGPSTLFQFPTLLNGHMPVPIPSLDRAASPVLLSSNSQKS
The settings on record: protein: recombinant; tags: N-terminal GST; dsDNA, one strand shown. The procedure, abridged:
as §1

The next assay concerns the target T7, FEV (Homo sapiens, UniProt Q99581 1-238).
T7 sequence: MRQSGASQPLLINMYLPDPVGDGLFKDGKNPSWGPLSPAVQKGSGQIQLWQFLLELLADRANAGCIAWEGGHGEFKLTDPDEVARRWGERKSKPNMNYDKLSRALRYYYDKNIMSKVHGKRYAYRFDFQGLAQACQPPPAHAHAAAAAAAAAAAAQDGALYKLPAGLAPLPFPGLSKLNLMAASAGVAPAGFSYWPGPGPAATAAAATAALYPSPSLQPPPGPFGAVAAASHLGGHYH
To be noted: protein: recombinant; tags: N-terminal GST; dsDNA, one strand shown. An outline of the steps: as §1

The next assay addresses ETV5 (Homo sapiens, UniProt P41161 1-510). To be noted: protein: recombinant; tags: N-terminal GST; dsDNA, one strand shown. An outline of the steps:
as §1

A further assay has as its target HSF1 (Homo sapiens, UniProt Q00613 1-529). To be noted: protein: recombinant; tags: N-terminal GST; chain copies: 3; dsDNA, one strand shown. An outline of the steps:
as §1

The target in another assay is T8, SPIC (Homo sapiens, UniProt Q8N5J4 1-248).
T8 sequence: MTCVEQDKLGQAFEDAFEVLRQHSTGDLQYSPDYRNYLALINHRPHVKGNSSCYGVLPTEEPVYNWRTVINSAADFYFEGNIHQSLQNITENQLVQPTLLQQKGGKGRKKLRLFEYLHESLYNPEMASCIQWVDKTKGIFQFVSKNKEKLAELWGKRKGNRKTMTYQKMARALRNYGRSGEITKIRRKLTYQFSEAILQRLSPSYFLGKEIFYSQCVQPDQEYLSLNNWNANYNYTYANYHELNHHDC
The settings on record: protein: recombinant; tags: N-terminal GST; dsDNA, one strand shown. An outline of the steps: as §1

The target in a further assay is ELF4 (Homo sapiens, UniProt Q99607 1-663). The settings on record: protein: recombinant; tags: N-terminal GST; dsDNA, one strand shown. The procedure, abridged:
as §1

A further assay deals with T9, ELK4 (Homo sapiens, UniProt P28324-2 1-405).
T9 sequence: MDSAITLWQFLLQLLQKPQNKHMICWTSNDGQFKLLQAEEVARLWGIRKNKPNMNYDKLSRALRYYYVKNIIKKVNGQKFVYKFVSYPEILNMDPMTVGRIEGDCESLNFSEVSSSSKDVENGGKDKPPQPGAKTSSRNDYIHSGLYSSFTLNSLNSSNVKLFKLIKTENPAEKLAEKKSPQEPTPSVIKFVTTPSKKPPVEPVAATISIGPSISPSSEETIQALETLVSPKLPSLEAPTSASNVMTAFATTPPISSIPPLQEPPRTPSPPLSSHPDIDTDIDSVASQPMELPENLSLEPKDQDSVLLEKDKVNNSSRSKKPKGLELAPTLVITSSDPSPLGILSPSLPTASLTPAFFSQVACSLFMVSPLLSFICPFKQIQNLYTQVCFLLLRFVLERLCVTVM
To be noted: protein: recombinant; tags: N-terminal GST; dsDNA, one strand shown. An outline of the steps:
as §1

The target in another assay is T10, ETV2 (Homo sapiens, UniProt O00321 1-342).
T10 sequence: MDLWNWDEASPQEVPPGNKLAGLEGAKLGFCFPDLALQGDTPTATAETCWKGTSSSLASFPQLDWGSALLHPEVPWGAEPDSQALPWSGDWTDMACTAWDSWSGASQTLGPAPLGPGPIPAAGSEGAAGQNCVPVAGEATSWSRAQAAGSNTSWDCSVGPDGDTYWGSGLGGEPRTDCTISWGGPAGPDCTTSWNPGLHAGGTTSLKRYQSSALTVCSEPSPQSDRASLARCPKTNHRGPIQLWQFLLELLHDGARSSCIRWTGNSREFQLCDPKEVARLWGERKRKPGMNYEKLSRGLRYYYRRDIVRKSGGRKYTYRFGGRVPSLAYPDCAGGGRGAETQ
To be noted: protein: recombinant; tags: N-terminal GST; dsDNA, one strand shown. The procedure, abridged: as §1

A further assay addresses T11, ELF3 (Homo sapiens, UniProt P78545 1-371).
T11 sequence: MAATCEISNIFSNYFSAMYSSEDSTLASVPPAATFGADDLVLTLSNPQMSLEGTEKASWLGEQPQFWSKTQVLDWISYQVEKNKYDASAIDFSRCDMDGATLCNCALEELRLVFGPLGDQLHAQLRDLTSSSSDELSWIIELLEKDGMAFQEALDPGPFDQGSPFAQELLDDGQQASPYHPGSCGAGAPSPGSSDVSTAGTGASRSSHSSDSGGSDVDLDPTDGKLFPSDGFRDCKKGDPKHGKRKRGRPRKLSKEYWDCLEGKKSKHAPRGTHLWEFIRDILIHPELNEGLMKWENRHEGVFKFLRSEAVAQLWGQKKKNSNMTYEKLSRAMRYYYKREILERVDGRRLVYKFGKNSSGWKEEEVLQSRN
The settings on record: protein: recombinant; tags: N-terminal GST; dsDNA, one strand shown. The procedure, abridged: as §1

A further assay addresses CRX (Homo sapiens, UniProt O43186 1-299). To be noted: protein: recombinant; tags: N-terminal GST; dsDNA, one strand shown. An outline of the steps:
as §1

The target in another assay is ETV1 (Homo sapiens, UniProt P50549 1-477). To be noted: protein: recombinant; tags: N-terminal GST; dsDNA, one strand shown. An outline of the steps:
as §1

Sequence of ETV1 (P50549 whole entry): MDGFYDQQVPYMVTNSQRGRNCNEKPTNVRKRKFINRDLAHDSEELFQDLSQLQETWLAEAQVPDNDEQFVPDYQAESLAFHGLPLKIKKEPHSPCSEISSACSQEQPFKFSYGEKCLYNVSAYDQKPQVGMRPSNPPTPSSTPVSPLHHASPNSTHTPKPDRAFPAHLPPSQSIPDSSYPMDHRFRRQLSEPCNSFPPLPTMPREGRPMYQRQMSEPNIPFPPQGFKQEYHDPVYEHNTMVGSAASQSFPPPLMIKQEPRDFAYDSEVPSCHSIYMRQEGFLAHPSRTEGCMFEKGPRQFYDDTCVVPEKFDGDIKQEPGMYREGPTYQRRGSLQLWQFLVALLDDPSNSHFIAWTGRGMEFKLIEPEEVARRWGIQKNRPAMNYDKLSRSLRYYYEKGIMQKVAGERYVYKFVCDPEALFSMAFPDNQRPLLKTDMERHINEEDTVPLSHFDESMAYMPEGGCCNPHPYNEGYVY
Sequence of CRX (O43186 whole entry): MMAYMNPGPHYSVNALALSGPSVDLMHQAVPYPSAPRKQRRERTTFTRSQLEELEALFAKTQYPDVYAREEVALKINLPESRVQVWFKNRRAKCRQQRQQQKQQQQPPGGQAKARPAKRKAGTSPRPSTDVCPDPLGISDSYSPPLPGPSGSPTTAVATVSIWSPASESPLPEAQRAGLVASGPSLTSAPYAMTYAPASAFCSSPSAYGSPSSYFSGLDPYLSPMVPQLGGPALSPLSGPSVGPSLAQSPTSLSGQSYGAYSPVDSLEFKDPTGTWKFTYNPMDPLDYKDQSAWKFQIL
Sequence of ETV5 (P41161 whole entry): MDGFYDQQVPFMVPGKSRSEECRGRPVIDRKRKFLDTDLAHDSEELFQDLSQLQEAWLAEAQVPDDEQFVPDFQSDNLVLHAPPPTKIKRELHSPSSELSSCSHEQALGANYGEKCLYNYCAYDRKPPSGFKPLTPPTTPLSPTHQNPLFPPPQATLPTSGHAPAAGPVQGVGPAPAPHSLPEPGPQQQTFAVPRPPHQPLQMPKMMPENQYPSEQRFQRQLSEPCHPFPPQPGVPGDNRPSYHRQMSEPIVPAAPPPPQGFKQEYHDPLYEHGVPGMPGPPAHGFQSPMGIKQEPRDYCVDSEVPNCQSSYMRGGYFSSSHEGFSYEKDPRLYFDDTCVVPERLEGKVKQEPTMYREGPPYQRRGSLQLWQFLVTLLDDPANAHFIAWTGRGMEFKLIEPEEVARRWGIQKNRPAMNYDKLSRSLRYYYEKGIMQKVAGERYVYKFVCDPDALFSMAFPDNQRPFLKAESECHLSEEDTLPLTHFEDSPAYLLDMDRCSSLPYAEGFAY
Sequence of HSF1 (Q00613 whole entry): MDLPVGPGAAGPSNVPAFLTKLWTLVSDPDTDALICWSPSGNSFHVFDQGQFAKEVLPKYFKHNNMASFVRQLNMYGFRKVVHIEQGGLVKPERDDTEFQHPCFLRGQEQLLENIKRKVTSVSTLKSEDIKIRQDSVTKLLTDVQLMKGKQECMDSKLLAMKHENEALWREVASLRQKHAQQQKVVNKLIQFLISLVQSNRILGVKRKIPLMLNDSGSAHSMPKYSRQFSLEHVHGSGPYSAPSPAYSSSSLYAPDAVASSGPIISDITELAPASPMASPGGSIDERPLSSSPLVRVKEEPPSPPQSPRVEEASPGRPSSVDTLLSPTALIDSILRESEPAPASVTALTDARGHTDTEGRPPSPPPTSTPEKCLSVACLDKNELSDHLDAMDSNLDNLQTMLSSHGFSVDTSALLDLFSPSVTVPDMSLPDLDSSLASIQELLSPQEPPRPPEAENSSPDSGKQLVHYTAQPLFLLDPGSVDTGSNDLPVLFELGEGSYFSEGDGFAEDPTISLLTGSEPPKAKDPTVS
Sequence of ELF4 (Q99607 whole entry): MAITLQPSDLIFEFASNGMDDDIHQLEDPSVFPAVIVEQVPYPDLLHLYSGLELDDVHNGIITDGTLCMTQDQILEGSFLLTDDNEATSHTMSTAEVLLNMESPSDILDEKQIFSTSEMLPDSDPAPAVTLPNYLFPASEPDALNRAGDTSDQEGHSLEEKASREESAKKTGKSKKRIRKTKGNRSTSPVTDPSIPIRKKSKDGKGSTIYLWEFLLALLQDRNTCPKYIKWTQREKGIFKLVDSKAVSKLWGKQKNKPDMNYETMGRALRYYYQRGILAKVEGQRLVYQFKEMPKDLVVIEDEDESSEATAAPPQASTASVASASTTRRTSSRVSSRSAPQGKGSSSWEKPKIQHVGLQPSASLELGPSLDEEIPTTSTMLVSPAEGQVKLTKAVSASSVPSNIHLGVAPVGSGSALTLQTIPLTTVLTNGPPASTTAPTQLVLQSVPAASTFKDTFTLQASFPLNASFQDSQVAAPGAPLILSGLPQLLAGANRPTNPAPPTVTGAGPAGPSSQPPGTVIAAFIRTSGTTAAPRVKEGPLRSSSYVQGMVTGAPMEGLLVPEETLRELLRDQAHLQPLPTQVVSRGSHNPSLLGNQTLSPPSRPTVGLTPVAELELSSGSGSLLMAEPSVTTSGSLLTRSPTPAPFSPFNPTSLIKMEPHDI
Sequence of ELF1 (P32519 whole entry): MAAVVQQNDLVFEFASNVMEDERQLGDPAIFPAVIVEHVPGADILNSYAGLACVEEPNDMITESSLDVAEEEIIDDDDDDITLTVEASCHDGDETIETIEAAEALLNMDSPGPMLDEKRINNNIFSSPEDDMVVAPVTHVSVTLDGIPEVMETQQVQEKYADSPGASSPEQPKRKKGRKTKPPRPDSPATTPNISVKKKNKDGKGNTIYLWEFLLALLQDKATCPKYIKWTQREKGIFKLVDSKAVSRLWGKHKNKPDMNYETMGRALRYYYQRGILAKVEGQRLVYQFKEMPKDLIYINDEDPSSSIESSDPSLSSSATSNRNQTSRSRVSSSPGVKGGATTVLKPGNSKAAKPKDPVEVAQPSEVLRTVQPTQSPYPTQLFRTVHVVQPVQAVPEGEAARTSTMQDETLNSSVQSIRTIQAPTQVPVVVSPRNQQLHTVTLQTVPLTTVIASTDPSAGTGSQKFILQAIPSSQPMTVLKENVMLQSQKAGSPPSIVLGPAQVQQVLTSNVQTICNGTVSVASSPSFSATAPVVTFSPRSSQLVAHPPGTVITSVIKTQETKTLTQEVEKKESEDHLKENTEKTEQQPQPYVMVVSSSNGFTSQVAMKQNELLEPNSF
Sequence of SPIB (Q01892 whole entry): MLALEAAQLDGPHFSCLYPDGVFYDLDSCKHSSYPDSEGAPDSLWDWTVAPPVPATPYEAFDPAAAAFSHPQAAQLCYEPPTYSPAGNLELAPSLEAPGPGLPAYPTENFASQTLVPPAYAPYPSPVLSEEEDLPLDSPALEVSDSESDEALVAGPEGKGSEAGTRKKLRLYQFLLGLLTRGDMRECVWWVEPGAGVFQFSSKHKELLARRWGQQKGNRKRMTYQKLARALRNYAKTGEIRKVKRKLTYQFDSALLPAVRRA

Regarding TTTGGT, the binding signal with FLI1 is 1.48 fold enrichment (6-mer frequency, TF over GST control); with ELK1, 1.29 fold enrichment (6-mer frequency, TF over GST control); with GABPA, 1.42 fold enrichment (6-mer frequency, TF over GST control); with ERG it was 1.31 fold enrichment (6-mer frequency, TF over GST control); with ELF1, 1.32 fold enrichment (6-mer frequency, TF over GST control); with EHF, 1.36 fold enrichment (6-mer frequency, TF over GST control). Besides, the binding signal is 1.27 fold enrichment (6-mer frequency, TF over GST control) in the assay with SPI1; 1.3 fold enrichment (6-mer frequency, TF over GST control) in the assay with SPIB; 1.37 fold enrichment (6-mer frequency, TF over GST control) with ELK3; 1.37 fold enrichment (6-mer frequency, TF over GST control) with FEV; 1.29 fold enrichment (6-mer frequency, TF over GST control) with ETV5; 1.36 fold enrichment (6-mer frequency, TF over GST control) with HSF1. For the same sequence, the binding signal was 1.37 fold enrichment (6-mer frequency, TF over GST control) with SPIC; 1.3 fold enrichment (6-mer frequency, TF over GST control) with ELF4; 1.44 fold enrichment (6-mer frequency, TF over GST control) with ELK4; 1.43 fold enrichment (6-mer frequency, TF over GST control) in the assay with ETV2; 1.17 fold enrichment (6-mer frequency, TF over GST control) with ELF3; 1.51 fold enrichment (6-mer frequency, TF over GST control) in the assay with CRX. The binding signal with ETV1 was 1.36 fold enrichment (6-mer frequency, TF over GST control).

For the origin of these results see article PMC7862700, “An all-to-all approach to the identification of sequence-specific readers for epigenetic DNA modifications on cytosine”.
